Measured values: PubChem BioAssay (NCATS)
Results filed as inconclusive are left out. Calls of active or inactive are those of the source. The call rests on the fitted dose curve; in most records, active means well fitted curve in the direction sought with a large enough effect; inconclusive means small, poorly fitted or top-dose-only effect, or another doubt; inactive means no such curve, though single readings can be large; an effect the other way counts as inactive or inconclusive.

Tests used:
Es-2 = assay: Primary qHTS to identify gynecologic anti-cancer compounds using libraries of approved drugs and bioactive compounds (AID 1345084); settings: Gynecologic cancer cell panel viability, ATPlite luminescence, 48 h; series mostly up to 57.5 µM; further: nearly all actives have a fitted effect of over 55% in size
In short: (§1)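 ATP-based viability (ATPlite), 1,000 cells/well, 16 h pre-incubation, 48 h compound at 37 C, 5% CO2, 15 min RT before read.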

HeLa = assay: as above; settings: Gynecologic cancer cell panel viability, ATPlite luminescence, 48 h; series mostly up to 57.5 µM
In short: as §1

Hek293T = assay: as above; settings: Gynecologic cancer cell panel viability, ATPlite luminescence, 48 h, control line for the selectivity index; series mostly up to 57.5 µM
In short: as §1

JEG-3 = assay: as above; settings: Gynecologic cancer cell panel viability, ATPlite luminescence, 48 h; series mostly up to 57.5 µM
In short: as §1

OV90 = assay: as above; settings: Gynecologic cancer cell panel viability, ATPlite luminescence, 48 h; series mostly up to 57.5 µM
In short: as §1

PA-1 = assay: as above; settings: Gynecologic cancer cell panel viability, ATPlite luminescence, 48 h; series mostly up to 57.5 µM
In short: as §1

SKOV3 = assay: as above; settings: Gynecologic cancer cell panel viability, ATPlite luminescence, 48 h; series mostly up to 57.5 µM
In short: as §1

Tov-21-G = assay: as above; settings: Gynecologic cancer cell panel viability, ATPlite luminescence, 48 h; series mostly up to 57.5 µM
In short: as §1

Tov112D = assay: as above; settings: Gynecologic cancer cell panel viability, ATPlite luminescence, 48 h; series mostly up to 57.5 µM
In short: as §1

[1] = Drug repurposing screens with cells derived from glioblastoma tumor samples (AID 1345199); settings: GBM patient neurospheres viability, ATP luminescence, 48 h; further: nearly all actives have a fitted effect of over 40% in size; further: potency means the concentration at half of the fitted maximal effect
In short: (§2)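 Primary testing used CD133+ neurospheres from four GBM patients, seven concentrations, 48 h exposure and ATP-based viability; confirmation added three slower-growing patient lines.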

astro = assay: as above; settings: viability, ATP luminescence, 48 h; series mostly up to 45.9 µM
In short: as §2

[2] = at 45.9 µM (top of the series), tumour line B
[3] = at 45.9 µM (top of the series), tumour line D
[4] = at 46 µM (top of the series), tumour line A
[5] = at 46.1 µM (top of the series), tumour line C
On the % scale 0 is the no-effect control and ±100 the full control effect.

CCOC(=O)[C@H](CCc1ccccc1)N[C@H]1CS[C@H](c2cccs2)CN(CC(=O)O)C1=O
inactive: Potency (Es-2) | Potency (HeLa) | Potency (Hek293T) | Potency (JEG-3) | Potency (OV90) | Potency (PA-1) | Potency (SKOV3) | Potency (Tov-21-G) | Potency (Tov112D) | activity, negative = cell killing [1, 2] -5.27% | activity, negative = cell killing [1, 3] -7.87% | activity, negative = cell killing [1, 4] -16.7% | activity, negative = cell killing [1, 5] -21.6% | Potency (astro)

O=C(O)CCn1c2c(c3ccccc31)C[C@H](NS(=O)(=O)c1ccc(F)cc1)CC2
inactive: Potency (Es-2) | Potency (HeLa) | Potency (Hek293T) | Potency (JEG-3) | Potency (OV90) | Potency (PA-1) | Potency (SKOV3) | Potency (Tov-21-G) | Potency (Tov112D) | activity, negative = cell killing [1, 2] -3.62% | activity, negative = cell killing [1, 3] -7.83% | activity, negative = cell killing [1, 4] -16.4% | activity, negative = cell killing [1, 5] -18.1%

CC(C)Cn1cnc2c(N)nc3ccccc3c21
inactive: Potency (Es-2) | Potency (HeLa) | Potency (Hek293T) | Potency (JEG-3) | Potency (OV90) | Potency (PA-1) | Potency (SKOV3) | Potency (Tov-21-G) | Potency (Tov112D) | activity, negative = cell killing [1, 2] -23.5%

CCOC(=O)c1ccc(C#Cc2ccc3c(c2)C(C)(C)CCS3)nc1
inactive: Potency (Es-2) | Potency (HeLa) | Potency (Hek293T) | Potency (JEG-3) | Potency (OV90) | Potency (PA-1) | Potency (SKOV3) | Potency (Tov-21-G) | Potency (Tov112D)

CN(C)CCc1c[nH]c2ccc(CS(=O)(=O)N3CCCC3)cc12
inactive: Potency (Es-2) | Potency (HeLa) | Potency (Hek293T) | Potency (JEG-3) | Potency (OV90) | Potency (PA-1) | Potency (SKOV3) | Potency (Tov-21-G) | Potency (Tov112D) | activity, negative = cell killing [1, 2] -15.8% | activity, negative = cell killing [1, 3] -5.89% | activity, negative = cell killing [1, 4] -32.2% | activity, negative = cell killing [1, 5] -0.0757%

O=C(NCC1CN(c2ccc(N3CCOCC3=O)cc2)C(=O)O1)c1ccc(Cl)s1 (configuration not stated)
inactive: Potency (Es-2) | Potency (HeLa) | Potency (Hek293T) | Potency (JEG-3) | Potency (OV90) | Potency (PA-1) | Potency (SKOV3) | Potency (Tov-21-G) | Potency (Tov112D)

N[C@@H](C(=O)N[C@@H]1C(=O)N2C(C(=O)O)=C(Cl)CS[C@H]12)c1ccccc1
inactive: activity change, negative = cytotoxicity (Es-2) 3.68% [at 11.6 µM] | activity change, negative = cytotoxicity (HeLa) 2.57% [at 11.6 µM] | activity change, negative = cytotoxicity (Hek293T) 4.98% [at 11.6 µM] | activity change, negative = cytotoxicity (JEG-3) 1.47% [at 11.6 µM] | activity change, negative = cytotoxicity (OV90) 0.914% [at 11.6 µM] | activity change, negative = cytotoxicity (PA-1) 14.4% [at 11.6 µM] | activity change, negative = cytotoxicity (SKOV3) 12.2% [at 11.6 µM] | activity change, negative = cytotoxicity (Tov-21-G) 0.747% [at 11.6 µM] | activity change, negative = cytotoxicity (Tov112D) 2.46% [at 11.6 µM] | activity, negative = cell killing [1, 2] -8.97% | activity, negative = cell killing [1, 3] 11.2% | activity, negative = cell killing [1, 5] 7.75%

CN(Cc1cc(Br)cc(Br)c1N)C1CCCCC1
active: Potency ([1]; tumour line A) 5.62 µM
inactive: Potency (Es-2) | Potency (HeLa) | Potency (Hek293T) | Potency (JEG-3) | Potency (OV90) | Potency (PA-1) | Potency (SKOV3) | Potency (Tov-21-G) | Potency (Tov112D) | activity, negative = cell killing [1, 2] -30.4% | activity, negative = cell killing [1, 5] -4.61%
